# Numbering of substitutions follows the chain as printed; changes in the protein carry UniProt numbers. Over roughly 16,000 sequences, “ka relative to ugcaugu” has its median near 0.096; the highest 2% begin near 0.35. The sample holds the highest values, similar sequences and a random draw of the others, so the mix is not that of the screen.
# T1: RBFOX1 RRM RbFoxmut (Fox-RRM*) (Homo sapiens, UniProt Q9NWB1 109-208, R118D;E147R;N151S;E152T)
# T1 sequence: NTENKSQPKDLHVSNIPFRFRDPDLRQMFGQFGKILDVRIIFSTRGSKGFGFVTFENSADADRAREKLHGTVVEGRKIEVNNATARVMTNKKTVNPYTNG
# B1: GCUCUGU (DNA:RNA)
# RNA: GGGAGACCGGAAUUCAGAUUGUCCGCUCUGUUUAAAUCCCGUCGUAGCCACCA
# DNA 1: CAATCTGAATTCCGGTCTCCC
# DNA 2: TGGTGGCTACGACGGGATT
# B2: ACCACUU (DNA:RNA)
# RNA: B1 RNA with G25A, U27C, C28A, U29C, G30U
# DNA 1: CAATCTGAATTCCGGTCTCCC
# DNA 2: TGGTGGCTACGACGGGATT
# B3: GCUCAUC (DNA:RNA)
# RNA: B1 RNA with U29A, G30U, U31C
# DNA 1: CAATCTGAATTCCGGTCTCCC
# DNA 2: TGGTGGCTACGACGGGATT
# B4: UUAAUGA (DNA:RNA)
# RNA: B1 RNA with G25U, C26U, U27A, C28A, U31A
# DNA 1: CAATCTGAATTCCGGTCTCCC
# DNA 2: TGGTGGCTACGACGGGATT
# B5: CUGGUAA (DNA:RNA)
# RNA: B1 RNA with G25C, C26U, U27G, C28G, G30A, U31A
# DNA 1: CAATCTGAATTCCGGTCTCCC
# DNA 2: TGGTGGCTACGACGGGATT
# B6: AAGAUCU (DNA:RNA)
# RNA: B1 RNA with G25A, C26A, U27G, C28A, G30C
# DNA 1: CAATCTGAATTCCGGTCTCCC
# DNA 2: TGGTGGCTACGACGGGATT
# B7: AAAUCAC (DNA:RNA)
# RNA: GGGAGACCGGAAUUCAGAUUGUCCAAAUCACUUAAAUCCCGUCGUAGCCACCA
# DNA 1: CAATCTGAATTCCGGTCTCCC
# DNA 2: TGGTGGCTACGACGGGATT
# B8: GUAUGCC (DNA:RNA)
# RNA: B7 RNA with A25G, A26U, C29G, A30C
# DNA 1: CAATCTGAATTCCGGTCTCCC
# DNA 2: TGGTGGCTACGACGGGATT
# B9: GCGUCCG (DNA:RNA)
# RNA: B7 RNA with A25G, A26C, A27G, A30C, C31G
# DNA 1: CAATCTGAATTCCGGTCTCCC
# DNA 2: TGGTGGCTACGACGGGATT
# B10: GCGUCGU (DNA:RNA)
# RNA: B1 RNA with U27G, C28U, U29C
# DNA 1: CAATCTGAATTCCGGTCTCCC
# DNA 2: TGGTGGCTACGACGGGATT
# B11: UUAUGCG (DNA:RNA)
# RNA: B7 RNA with A25U, A26U, C29G, A30C, C31G
# DNA 1: CAATCTGAATTCCGGTCTCCC
# DNA 2: TGGTGGCTACGACGGGATT
# B12: GCGUAUG (DNA:RNA)
# RNA: B1 RNA with U27G, C28U, U29A, G30U, U31G
# DNA 1: CAATCTGAATTCCGGTCTCCC
# DNA 2: TGGTGGCTACGACGGGATT
# B13: GUAUGUC (DNA:RNA)
# RNA: B7 RNA with A25G, A26U, C29G, A30U
# DNA 1: CAATCTGAATTCCGGTCTCCC
# DNA 2: TGGTGGCTACGACGGGATT
# B14: GUAUGCG (DNA:RNA)
# RNA: B7 RNA with A25G, A26U, C29G, A30C, C31G
# DNA 1: CAATCTGAATTCCGGTCTCCC
# DNA 2: TGGTGGCTACGACGGGATT
# B15: GCGUUUG (DNA:RNA)
# RNA: B1 RNA with U27G, C28U, G30U, U31G
# DNA 1: CAATCTGAATTCCGGTCTCCC
# DNA 2: TGGTGGCTACGACGGGATT
# B16: CGCGUCG (DNA:RNA)
# RNA: B1 RNA with G25C, C26G, U27C, C28G, G30C, U31G
# DNA 1: CAATCTGAATTCCGGTCTCCC
# DNA 2: TGGTGGCTACGACGGGATT
# B17: GGUCGGG (DNA:RNA)
# RNA: B1 RNA with C26G, U29G, U31G
# DNA 1: CAATCTGAATTCCGGTCTCCC
# DNA 2: TGGTGGCTACGACGGGATT
# B18: GGGACGG (DNA:RNA)
# RNA: B1 RNA with C26G, U27G, C28A, U29C, U31G
# DNA 1: CAATCTGAATTCCGGTCTCCC
# DNA 2: TGGTGGCTACGACGGGATT
# B19: GGUUUGG (DNA:RNA)
# RNA: B1 RNA with C26G, C28U, U31G
# DNA 1: CAATCTGAATTCCGGTCTCCC
# DNA 2: TGGTGGCTACGACGGGATT
# B20: GGUUUUG (DNA:RNA)
# RNA: B1 RNA with C26G, C28U, G30U, U31G
# DNA 1: CAATCTGAATTCCGGTCTCCC
# DNA 2: TGGTGGCTACGACGGGATT
# B21: GGUUUGU (DNA:RNA)
# RNA: B1 RNA with C26G, C28U
# DNA 1: CAATCTGAATTCCGGTCTCCC
# DNA 2: TGGTGGCTACGACGGGATT
# B22: GUCCGGU (DNA:RNA)
# RNA: B1 RNA with C26U, U27C, U29G
# DNA 1: CAATCTGAATTCCGGTCTCCC
# DNA 2: TGGTGGCTACGACGGGATT
# B23: CGGUUUG (DNA:RNA)
# RNA: B7 RNA with A25C, A26G, A27G, C29U, A30U, C31G
# DNA 1: CAATCTGAATTCCGGTCTCCC
# DNA 2: TGGTGGCTACGACGGGATT
# B24: GGUUUUU (DNA:RNA)
# RNA: B1 RNA with C26G, C28U, G30U
# DNA 1: CAATCTGAATTCCGGTCTCCC
# DNA 2: TGGTGGCTACGACGGGATT
# Molecular target: T1, RBFOX1 RRM RbFoxmut (Fox-RRM*)
# Assay: EMSA; HiTS-Eq, 1 nM pool, 10 min; buffer printed only for the single-RNA assays: 10 mM Tris pH 7.5, 150 mM NaCl, 3.4 mM EDTA, 0.001% NP-40, 30 C
# Settings: tags: His6 N-terminal (pET28a); label: 5' 32P
# How it was run: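 Purified RbFox RRM, wild type or mutant, was incubated for 10 min in 50 µL with 1 nM of a 5′-radiolabelled RNA pool carrying 7 randomized nucleotides, whose flanks were annealed to DNA oligonucleotides, over a series of increasing protein concentrations. Unbound RNA was resolved on 8% native PAGE, cut out, reverse-transcribed, barcoded by PCR and sequenced on an Illumina HiSeq 2500. Relative association constants were derived from changes in read counts for each RNA species versus the control reaction and normalised to the cognate motif.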
row,Binder,binding signal
1,B1,0.102 KA relative to UGCAUGU
2,B2,0.0717 KA relative to UGCAUGU
3,B3,0.06 KA relative to UGCAUGU
4,B4,0.0717 KA relative to UGCAUGU
5,B5,0.121 KA relative to UGCAUGU
6,B6,0.0643 KA relative to UGCAUGU
7,B7,0.0617 KA relative to UGCAUGU
8,B8,0.278 KA relative to UGCAUGU
9,B9,0.135 KA relative to UGCAUGU
10,B10,0.129 KA relative to UGCAUGU
11,B11,0.13 KA relative to UGCAUGU
12,B12,0.876 KA relative to UGCAUGU
13,B13,0.334 KA relative to UGCAUGU
14,B14,0.468 KA relative to UGCAUGU
15,B15,0.403 KA relative to UGCAUGU
16,B16,0.101 KA relative to UGCAUGU
17,B17,0.0602 KA relative to UGCAUGU
18,B18,0.0996 KA relative to UGCAUGU
19,B19,0.277 KA relative to UGCAUGU
20,B20,0.191 KA relative to UGCAUGU
21,B21,0.366 KA relative to UGCAUGU
22,B22,0.132 KA relative to UGCAUGU
23,B23,0.633 KA relative to UGCAUGU
24,B24,0.056 KA relative to UGCAUGU
